A selection: hits, their analogues and other compounds. The true share with any hit is near 4.8%.
hgDAF-12 ag: activates the H. glycines DAF-12 receptor ligand-binding domain; HEK293 GAL4-hgDAF12 UAS-luciferase reporter, agonist luminescence; normalized to butyrate control; activation, % at 6.8 µM; hit rate 1.8% among 370,000;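 active = activation above a cutoff set at the mean of all screened compounds plus 3 SD, cut at about 10% in these data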
ssDAF-12 act: activators of S. stercoralis DAF-12 nuclear receptor; HEK293 ssDAF-12/GRIP1 lit1-tk-luc reporter, luminescence; % of 3 µM dafachronic acid response; activation, % at 6.8 µM; hit rate 1% among 370,000;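 active = activation above the mean over all tested compounds plus 3 SD, cut at about 0.9% in these data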
SMARCA2 activ: activators of SMARCA2 function | MG213 cells, MMTV-luciferase reporter, dexamethasone, overnight | hit rate 1% among 370,000 | activation, % at 9.1 µM | AID 652017; in the data active = activation above about 7.8%
DAX1 inh-1: DAX1 (NR0B1) inhibition, primary screen; HEK293T StAR-luciferase reporter, SF-1/DAX-1 repression relief; hit rate 1.1% among 370,000; inhibition, % at 6.8 µM; AID 652010;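 active = inhibition above the mean over all tested compounds plus 3 SD, cut at about 3.6% in these data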;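 note: higher inhibition means more luminescence from relief of DAX-1 repression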
DAX1 inh-2: NR0B1 (DAX1) inhibition; AID 504766; HEK293 Gal4-DAX1 luciferase reporter, luminescence; hit rate 0.99% among 340,000; inhibition, % at 6.75 µM; P51843;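 active = inhibition above the mean over all tested compounds plus 3 SD, cut at about 4.2% in these data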;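 note: inhibition shows as a rise in luminescence from relieved DAX1 repression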
Target sequence (P51843 207-470 limits assumed): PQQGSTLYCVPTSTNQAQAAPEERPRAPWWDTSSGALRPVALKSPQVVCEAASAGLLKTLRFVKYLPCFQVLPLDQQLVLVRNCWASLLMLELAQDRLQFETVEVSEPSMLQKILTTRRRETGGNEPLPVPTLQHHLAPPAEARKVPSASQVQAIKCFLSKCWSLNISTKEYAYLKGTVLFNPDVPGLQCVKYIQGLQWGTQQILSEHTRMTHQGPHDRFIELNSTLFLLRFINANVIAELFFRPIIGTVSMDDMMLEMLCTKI
hcDAF12 agonist: activates DAF-12 receptor from parasite H. contortus; HEK293 hcDAF-12 lit1-tk-luc reporter, luminescence; 0% DMSO, 100% Δ7-dafachronic acid; activation, % at 6.8 µM; hit rate 1.4% among 370,000; AID 652067;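 active = activation above the mean of all tested compounds plus 3 SD, cut at about 5.5% in these data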
Of the large screens only hits and unclear results are named; the others gave an inactive call.

Clc1ccc(-c2nnc(CCc3ccccc3)o2)c(Cl)c1	hcDAF12 agonist 5.8
O=S1(=O)c2ccccc2-c2c(nnn2Cc2ccccc2)CN1C1CC1	none (no result: DAX1 inh-2)
O=C(Nc1nc2ccccc2[nH]1)c1ccc(OC(F)F)cc1	hgDAF-12 ag 11.0
Cc1cc(=O)[nH]c(N/N=C/c2c(C)nn(-c3ccccc3)c2Cl)n1	none
CCOC(=O)C1=CCN(S(=O)(=O)c2cccc(Cl)c2)C1c1ccc(Cl)c(Cl)c1 (stereo unspecified)	none (no result: DAX1 inh-2)
CC(=N/O)/C(C)=N\NC(=O)c1ccccn1	hgDAF-12 ag 13
Cc1cccc(NC(=O)c2cc3ccccc3c(=O)o2)n1	DAX1 inh-2 6.5
Cc1ccc(/C=C/C(=O)c2ccc(C)cc2)cc1	none
O=C(NC1CCCCN(Cc2cccc(Cl)c2)C1=O)c1ccccc1 (stereo unspecified)	none (no result: DAX1 inh-2)
COc1ccc(-c2cnc3c(NC=O)cc(-c4ccoc4)cn23)cc1OC	none (no result: DAX1 inh-2)
CC(Sc1ccc2c(c1)OCCO2)C(=O)Nc1ccc2c(c1)OCO2 (stereo unspecified)	none
CC1=C(C(=O)OC(C)C)C(c2c[nH]c3ccccc23)n2ncnc2N1 (stereo unspecified)	hcDAF12 agonist 5.7
COc1ccc2c(CN(Cc3ccccc3)Cc3ccccc3)cc(=O)oc2c1	none (no result: DAX1 inh-2)
Cc1cc2c(c(=O)o1)[C@@]1(C(=O)N(C)c3ccccc31)C1=C(CC(C)(C)CC1=O)O2	none (no result: DAX1 inh-2)
Cc1cccc(C(=O)Nc2ccnc(-c3ccncc3)n2)c1	none
COc1ccc(/C=C/c2nc(-c3ccccc3O)n[nH]2)cc1OC	hgDAF-12 ag 12
Cc1ccc(C(C)C)c(OCC(O)CN2CC(C)OC(C)C2)c1 (stereo unspecified)	none
COC(=O)[C@]12C[C@H](CC(=O)NCc3cccc4ccccc34)C(=O)N(Cc3ccccc3)C1=C[C@H](C1CCCC1)O[C@@H]2C	none (no result: DAX1 inh-2)
O=C(Oc1ccc(Cl)c2cccnc12)c1cccc([N+](=O)[O-])c1	none
Cc1nc2ccc(S(=O)(=O)NCC(=O)N3CCc4ccccc43)cc2s1	ssDAF-12 act 0.9
Brc1ccc2[nH]c3c(c2c1)CCC3	none
COC(=O)[C@]12C[C@H](CC(=O)NCCCCc3ccccc3)C(=O)N(CCC3=CCCCC3)C1=C[C@H](COCc1ccccc1)O[C@@H]2C	none (no result: DAX1 inh-2)
CCN1CCN(CCCNC(=O)c2cc3c(=O)oc4ccc(C)cc4c3s2)CC1	none
COc1ccc(C(C(=O)NC(C)(C)C)n2c(=O)c(-c3ccco3)nc3ccccc32)cc1 (stereo unspecified)	ssDAF-12 act 1.5 (no result: DAX1 inh-2)
Cc1cccc(-c2ccc3c(c2)[C@@H]2C[C@H]4[C@@H](CN2CC3)[C@H](C)ON4C)c1	none (no result: DAX1 inh-2)
O=C(CNC(=O)c1ccccc1Cl)N/N=C/c1ccc2c(c1)OCO2	none
C=CCN=C1NC(c2cccc(Cl)c2)C(C(=O)OC)=C(C)N1C (stereo unspecified)	none (no result: DAX1 inh-2)
Oc1cccc(C2c3[nH]c4ccccc4c3CCN2Cc2ccoc2)c1 (stereo unspecified)	ssDAF-12 act 1.4
O=C(CCSCCc1ccccn1)Nc1ccc(Br)cc1F	ssDAF-12 act 2.0
CCOC(=O)Nc1cccc2ccccc12	none
CCc1cc(CNC(=O)CCc2nnc(CCCc3ccccc3)o2)on1	hgDAF-12 ag 13
COC(=O)C1CN(Cc2cn(CCOC(C)=O)nn2)CCS(=O)(=O)N1Cc1ccc(Cl)cc1 (stereo unspecified)	none (no result: DAX1 inh-2)
O=C(c1c(F)cccc1F)N1CCC(Oc2cccnc2)CC1	none (no result: DAX1 inh-2)
O=C(O)Cc1sc(Nc2cccc3ccccc23)nc1-c1ccccc1	DAX1 inh-1 4.3
CCSc1nnc(NC(=O)c2cccnc2Cl)s1	none
O=C(Cc1c(F)cccc1Cl)Nc1cccnc1	none
COCCCNC(=O)C(=O)Nc1ccc2c(c1)N(S(=O)(=O)c1cccs1)CCC2	DAX1 inh-1 4.2
CC(C)c1ccc(/C=C/C2=NNC(=O)CC2)cc1	hgDAF-12 ag 11
O=C(NCc1ccccc1)c1cnc(Cc2c[nH]c3ccccc23)c(I)c1	none (no result: DAX1 inh-2)
CN(CC(=O)N1CCN(c2ncccn2)CC1)S(=O)(=O)c1ccc(Cl)cc1	ssDAF-12 act 2.2
Cc1ccc(-c2noc(-c3ccccc3C(=O)N3CCN(C)CC3)n2)cc1	hcDAF12 agonist 6.6
COc1cccc(NC(=O)Nc2nc(SC)ns2)c1	hgDAF-12 ag 12, DAX1 inh-2 7.2
O=C1CCC2(CCC(c3ccccc3)CC2)N1CCCO (stereo unspecified)	none (no result: DAX1 inh-2)
c1cnc(SCC2CCCCC2)c(-c2nc3ccccc3[nH]2)c1	none (no result: DAX1 inh-2)
S=C(NN=C1C2CC3CC(C2)CC1C3)Nc1ccccc1	ssDAF-12 act 1.2, hcDAF12 agonist 6.1
COc1ccc(-c2nc(CSCC(=O)N3CCN(C)CC3)c(C)o2)cc1OC	DAX1 inh-2 6.1
COc1ccc(N2CCN(c3cnc4ccccc4n3)CC2)cc1	hgDAF-12 ag 11.1
CC1CCN(c2c(NCc3ccc(C(=O)N4CCN(C5CCCCC5)CC4)cc3)c(=O)c2=O)CC1	none
CCCSc1nnc(CSc2ncccn2)n1C	hcDAF12 agonist 5.9
CC(=O)Nc1cccc(-c2cc(C)c3cc4c(cc3n2)OCO4)c1	hcDAF12 agonist 5.6
CCOC(=O)c1[nH]c2ccccc2c1NC(=S)Nc1cccc(C)c1C	hcDAF12 agonist 6.2
S=c1[nH]nc(-c2ccn[nH]2)n1-c1ccccc1Cl	ssDAF-12 act 1.2
CC1(C)Cc2cccc(OCC(=O)NCCOc3ccccc3)c2O1	none
CCCc1cc(C(=O)NNC(=S)Nc2cccc(C)c2)cs1	hgDAF-12 ag 11
Cc1c(NS(=O)(=O)c2cc3c(cc2Br)CCN3C(=O)C2CC2)c(=O)n(-c2ccccc2)n1C	none (no result: DAX1 inh-2)
O=C(NCCO)C1(C(=O)C2CC2)CC(c2ccccc2C(F)(F)F)=NO1 (stereo unspecified)	none (no result: DAX1 inh-2)
COc1ccc2cc3c(N)nn(C(=O)c4cccc(F)c4)c3nc2c1	DAX1 inh-2 4.4
CCOc1cc(-c2noc(-c3cccnc3)n2)ccc1OC	DAX1 inh-2 4.6
CC(C)(C)NC(=O)c1nc2ccccc2s1	none
Cc1[nH]nc(N)c1N=Nc1ccc(Br)cc1	none (no result: DAX1 inh-2)
CN(CCOC(=O)c1cc2ccccc2o1)C1CN(Cc2cn(Cc3ccccc3F)nn2)S(=O)(=O)C1 (stereo unspecified)	none (no result: DAX1 inh-2)
Cc1ccc(Cn2nnc3c2-c2ccccc2S(=O)(=O)N(C)C3)cc1	none (no result: DAX1 inh-2)
O=C(CSC1CC(=O)N(CCc2ccccc2)C1=O)Nc1ccc(Br)cc1 (stereo unspecified)	hcDAF12 agonist 5.8
O=C(CCC1CCCC1)NCCCNC(=O)CCC1CCCC1	hcDAF12 agonist 5.9
Oc1ccc(N=Nc2ccccc2)o1	ssDAF-12 act 4.4
CC(=O)NC(=S)Nc1ccccc1F	DAX1 inh-2 6.3
Cc1ccc(C)c(NC(=O)CN2C(=O)CCSc3ccccc32)c1	none (no result: DAX1 inh-2)
c1ccc(-c2ccc(-c3nc(-c4cccnc4)no3)cc2)cc1	DAX1 inh-1 3.8
Cc1ccc(-n2nc(C)c3c(C)cc(=O)[nH]c32)cc1	ssDAF-12 act 3.5
O=S1(=O)CCSC[C@@H](CN2CCN(c3ccccc3)CC2)N1	none (no result: DAX1 inh-2)

Screens: PubChem, The Scripps Research Institute Molecular Screening Center
